Laboratory results reported in PubChem BioAssay (Tox21).
Records with an inconclusive call do not appear. Values without a mark were called inactive. Calls come from the whole dose curve; as a rule, active = well fitted cell-killing curve with a large enough effect in the repeat runs; inconclusive = weak or mixed curves, or effect the other way; inactive = flat fitted curve, though single readings scatter.

Experiment: qHTS assay to identify small molecule antagonists of the retinoid acid receptor (RAR) signaling pathway - cell viability counter screen (AID 1159551); note: nearly all actives have a fitted effect of over 35% in size
Conditions: C3RL4 cells viability, ATP luminescence (CellTiter-Glo), 6 h; series mostly up to 92.4 µM; activity change, negative = cytotoxicity: at the top concentration
From the text: U.S. Tox21 Program National Center for Advancing Translational Sciences [NCATS] NIH Chemical Genomics Center [NCGC] U.S. Environmental Protection Agency [EPA] National Institutes of Environmental Health Sciences [NIEHS] National Toxicology Program [NTP] U.S. Food and Drug Administration [FDA] Tox21 Assay Overview: All-trans Retinoic acid (atRA) is the potent natural metabolite of retinol and plays an important role in normal embryonic development and maintenance of cellular phenotype in adult animals. atRA is the activating ligand for the retinoic acid receptors (RARs) which form heterodimers with retinoid X receptors (RXRs) on the retinoic acid response element (RARE). Through activation of the RAR/RXRs nuclear receptors, atRA regulates the transcription of a large number of protein-coding genes and regulatory RNAs. Intracellular levels of atRA are controlled by the retinol signaling pathway (RSP) that regulates the biosynthesis and catabolism of atRA to maintain physiological levels. Chemicals that interfere with the RSP can cause abnormal intracellular levels of atRA and therefore are potential developmental toxicants. To assess compounds for the potential adverse effect on embryonic development through interfering with retinol signaling, a cell-based RARE luciferase reporter gene assay was used. C3RL4 cell line (OARSA/CFSAN/FDA, Laurel, MD) was used to screen Tox21 10K compound library for identifying inhibitors of the RSP. Also cytotoxicity was assessed by determining the viability of cells based on the quantitation of ATP.
Tox21 Assay Protocol Summary: C3RL4 cells were seeded at 1,000/well in 4 uL of assay medium into white solid 1,536-well tissue culture plates (Greiner Bio-One North America Inc. Monroe, NC) using a Multidrop Combi (Thermo Scientific, Waltham, MA) dispenser. After incubation at 37 C and 5% CO2 for an overnight, 23 nL of compounds dissolved in DMSO, positive control or DMSO only were transferred by a Pintool station (Kalypsys, San Diego, CA). One ul of 1 uM (final concentration) of Retinol was added right after the compound addition by using a Flying Reagent Dispenser (FRD) (Aurora Discovery, San Diego, CA). After 6 hr incubation at 37 C and 5% CO2, 5 uL of CellTiter-Glo reagent (Promega Corporation, Madison, WI) was added to each assay plate using an FRD. Luminescence was quantified on a ViewLux plate reader (PerkinElmer, Waltham, MA) after 30 min incubation at room temperature.
% is set by controls: 0 for no effect and ±100 for the full control effect.

Structure (SMILES) | activity change, negative = cytotoxicity
c1ccc(CCCc2ccccn2)cc1 | -2.01%
COC(=O)C1=C(C)NC(C)=C(C(=O)OCC(C)=O)C1c1ccccc1[N+](=O)[O-] (stereo not given) | -0.634% [at 42.5 µM]
CCCC=O | 4.39%
CC1CCN(CCCC(=O)c2ccc(F)cc2)CC1 | 0.0158% [at 42.5 µM]
CN(C)C(=O)Nc1ccccc1 | -0.849%
CNC(=O)c1c(I)c(NC(=O)CCCCC(=O)Nc2c(I)c(C(=O)O)c(I)c(C(=O)NC)c2I)c(I)c(C(=O)O)c1I | -1.56% [at 42.5 µM]
Cc1ccc(Nc2ccc(O)c3c2C(=O)c2ccccc2C3=O)cc1 | -0.857%
C1COCCO1 | -0.796%
O=S(=O)(c1cccc2cnccc12)N1CCCNCC1 | 2.04% [at 42.5 µM]
CCCCc1ccc2cccc(S(=O)(=O)O)c2c1 | 0.0449%
C/C=C1\C(=O)C[C@H]2[C@@H]3CCC4=CC(=O)CC[C@]4(C)[C@H]3CC[C@]12C | -4.72% [at 42.5 µM]
CC(C)[N+](C)(C)CC(O)COc1cccc2ccccc12 (stereo not given) | 1.2% [at 42.5 µM]
CC(C)(O)c1ccccc1 | 6.29%
C=CCn1c(=O)n([C@@H]2O[C@H](CO)[C@@H](O)[C@H]2O)c2nc(N)[nH]c(=O)c21 | 0.824% [at 42.5 µM]
CCCCCOC(=O)Nc1nc(=O)n([C@@H]2O[C@H](C)[C@@H](O)[C@H]2O)cc1F | 3.72% [at 42.5 µM]
CCOC(=O)Nc1ccc2c(c1)N(C(=O)CCN1CCOCC1)c1ccccc1S2 | -1.67% [at 42.5 µM]
CC(C)c1cccc(C(C)C)c1N | 0.142%
CC(C)(O)Cc1ccccc1 | -0.339%
CN(C)CCOC(c1ccc(Cl)cc1)c1ccccn1 (stereo not given) | -0.973% [at 42.5 µM]
CC(C)COC(=O)c1ccccc1O | 1.92%

Structure (SMILES) | activity change, negative = cytotoxicity
CC/C=C\C#N | 4.07%
O=c1[nH]c2ccccc2c(=O)n1CCCl | 1.55% [at 42.5 µM]
C[N+](C)(C)CC[N+]1(C)Cc2c(Cl)c(Cl)c(Cl)c(Cl)c2C1 | 0.743% [at 42.5 µM]
Cc1c(C)n(CCN(C)C)c2ccc(C(=O)OCCN(C)C)cc12 | -1.96% [at 42.5 µM]
CC(C)(O)C(=O)c1ccc(OCCO)cc1 | 3.73%
Nc1ncnc2c1ncn2Cc1c(F)cccc1Cl | 7.98% [at 42.5 µM]
COc1cc(CCC(C)=O)ccc1O | -0.095%
NS(=O)(=O)c1cc(C2(O)NC(=O)c3ccccc32)ccc1Cl (stereo not given) | 5.3% [at 42.5 µM]
CC(=O)O[C@H](CC(=O)[O-])C[N+](C)(C)C | 3.35%
CC(C)(C)N(CCO)CCO | -3.9%
Nc1ccc2cc(S(=O)(=O)O)ccc2c1 | 5.41%
NC(N)=NS(=O)(=O)c1ccc(N)cc1 | 3.17% [at 42.5 µM]
CCCCCCC(CCCCCCCCCCC(=O)OCC(COC(C)=O)OC(C)=O)OC(C)=O (stereo not given) | -0.0807% [at 42.5 µM]
Oc1cc(O)c2c(c1)O[C@H](c1ccc(O)c(O)c1)[C@H](O)C2 | 5.91% [at 42.5 µM]
CC1(C)SC(C)(C)SC(C)(C)S1 | 4.94%
O=C1C(CCS(=O)c2ccccc2)C(=O)N(c2ccccc2)N1c1ccccc1 (stereo not given) | 2.56% [at 42.5 µM]
CCCCCCC(=O)OCC | 0.181%
CCn1c(=O)c2c(nc(/C=C/c3ccc(OC)c(OC)c3)n2C)n(CC)c1=O | 1.65% [at 42.5 µM]
CCn1cc(C(=O)O)c(=O)c2cc(F)c(N3CCN(C)CC3)cc21 | 1.65% [at 19 µM]
Cc1cc(C)c(NC(=O)CN(CC(=O)O)CC(=O)O)c(C)c1Br | 1.49% [at 42.5 µM]
